A short description of experiment [1]: A549 cell viability effects, profiling panel, calcein-AM fluorescence, 48 h, basal (AID 1162). The settings on record: higher = more signal.
A short description of experiment [2]: adipocyte viability effects, profiling panel, cell-based, 3T3-L1 adipocytes, calcein-AM fluorescence, 48 h, basal (AID 1163). The settings on record: 3T3-L1 adipocytes viability, higher = more signal.
A short description of experiment [3]: HepG2 cell viability effects, profiling panel, calcein-AM fluorescence, 48 h, basal (AID 1164). The settings on record: higher = more signal.
Experiment [4] in a line: MM1S cell viability effects, profiling panel, calcein-AM fluorescence, 48 h, basal (AID 1165).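 Also: viability of MM1S multiple myeloma cells under basal unstimulated conditions.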 The settings on record: higher = more signal.
A short description of experiment [5]: basal RPMI8226 viability, no added stimulus, profiling panel, cell-based, calcein-AM fluorescence, 48 h, PK04 Diversity Set (AID 1166).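 Also: cells grown under basal conditions without added stimulus.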 The settings on record: RPMI8226 myeloma viability, higher = more signal.
A short description of experiment [6]: basal HepG2 mitochondrial membrane potential changes, profiling panel, cell-based, JC-1 fluorescence, 24 h, 100 nL compound (AID 1167). The settings on record: higher = more signal.
Experiment [7] in a line: basal 3T3-L1 adipocyte mitochondrial potential changes, profiling panel, cell-based, JC-1 fluorescence, 3T3-L1 adipocytes, 24 h, 100 nL compound (AID 1168). The settings on record: JC-1 mitochondrial fluorescence, higher = more signal, called active from +8 up or from −8 down.
Experiment [8] can be described thus: basal RPMI8226 mitochondrial membrane potential changes, profiling panel, cell-based, JC-1 fluorescence, 24 h, 100 nL compound (AID 1169). The settings on record: RPMI8226 myeloma, JC-1 mitochondrial potential fluorescence, higher = more signal.
Experiment [9] in a line: basal MM1S mitochondrial membrane potential changes, profiling panel, cell-based, JC-1 fluorescence, 24 h, 100 nL compound (AID 1170). The settings on record: higher = more signal.
The nature of experiment [10]: A549 lung cancer cell viability effects, profiling panel, resazurin fluorescence, 24 h, PK04 Diversity Set (AID 1171). The settings on record: higher = more signal, called active from +8 up or from −8 down.

Active and inactive are the calls of the source.
Also: test concentration not given here.

With `CC(C)CON=C1C[C@@H](O)[C@@H](O)[C@@H]2[C@@H]3C(=O)N(c4ccc(F)cc4F)C(=O)[C@@H]3CC[C@@H]12`, the z-score is -0.793 in [1]; 0.44 in experiment [2]; -0.464 in experiment [3]; -0.102 in experiment [4]; -0.587 in experiment [5]; 1.31 in experiment [6]. In addition, the z-score in [7] was -0.4 (inactive); in [8], -0.648; in experiment [9], -0.425; in experiment [10] it was 0.491 (inactive).

For `C#CCCCON=C1[C@H]2CCn3c(=O)n([C@@H](CC)c4ccccc4)c(=O)n3[C@H]2[C@H](O)[C@@H]2O[C@H]12`, the z-score in experiment [1] is 0.0523; in experiment [2] it was 0.44; in experiment [3] it was -0.129; in experiment [4] it was -1.77; in experiment [5], -0.0952; in [6], -0.696. The z-score is 0.123 (inactive) in experiment [7], -0.547 in experiment [8], -0.662 in [9] and 0.43 (inactive) in experiment [10].

For `CC(=O)OC[C@H]1O[C@H](C#CCC2CCCCC2)C=C[C@@H]1OC(C)=O`, the z-score was 0.422 in experiment [1]; -0.654 in [2]; 0.503 in experiment [3]; -3.48 in [4]; -3.35 in experiment [5]; -1.1 in experiment [6]. For the same compound, the z-score in [7] was -0.185 (inactive); in [8], -0.605; in experiment [9] it was -1.99; in experiment [10] it was -0.389 (inactive).

Consider `C=CC[C@@H]1C=C[C@H](ON=CC[C@@H]2C=C[C@H](OC(C)=O)[C@@H](COC(C)=O)O2)[C@@H](CO)O1`, for which the z-score was 0.452 in [1]; -0.5 in [2]; 0.347 in [3]; 0.114 in [4]; -0.445 in [5]; 0.169 in experiment [6]. The z-score was -0.01 (inactive) in experiment [7], -0.131 in [8], -0.838 in experiment [9] and -0.286 (inactive) in experiment [10].

Consider `CC(C)=CCCC(C)=CCON=C1C[C@@H](O)[C@@H](O)[C@@H]2[C@@H]3C(=O)N(c4cccc(Oc5ccccc5)c4)C(=O)[C@@H]3CC[C@H]12`, for which the z-score in experiment [1] was 0.0267; in experiment [2], -0.796; in experiment [3] it was 0.285; in [4], -1.97; in experiment [5] it was 0.504; in experiment [6], -0.253. For the same compound, the z-score is 0.496 (inactive) in [7], -0.203 in [8], -0.907 in [9] and 0.533 (inactive) in experiment [10].

As to `COc1ccc(O[C@H]2C=C[C@@H](c3ccccc3)O[C@@H]2COC(=O)CCC(C)=NOC[C@@H](O)COCc2ccco2)cc1`, the z-score is 0.944 in experiment [1]; 0.651 in experiment [2]; 0.599 in experiment [3]; -1.89 in experiment [4]; 0.107 in experiment [5]; -0.918 in experiment [6]. Besides, the z-score was 0.0665 (inactive) in experiment [7], -0.313 in experiment [8], -1.12 in [9] and 0.402 (inactive) in experiment [10].

Turning to `COc1ccc(COC(=O)NN=C2C[C@@H](O)[C@@H](O)[C@@H]3[C@@H]4C(=O)N(C5CCCCC5)C(=O)[C@@H]4CC[C@@H]23)cc1`, the z-score was 0.0391 in experiment [1]; 1.11 in [2]; 0.494 in [3]; 0.419 in experiment [4]; 0.3 in [5]; -0.0284 in experiment [6]. Moreover, the z-score is -0.297 (inactive) in experiment [7], -0.375 in experiment [8], -0.269 in [9] and -0.533 (inactive) in [10].

Consider `O=C1C=C[C@@H](O)[C@@H]2[C@@H]3C(=O)N(C4CCCCC4)C(=O)[C@@H]3CC[C@@H]12`, for which the z-score in experiment [1] is -0.0763; in experiment [2], 0.351; in experiment [3] it was -0.602; in [4] it was -1.88; in [5], -2.19; in experiment [6], 1.23. Moreover, the z-score was -0.58 (inactive) in experiment [7], -0.733 in experiment [8], -1.54 in experiment [9] and 0.269 (inactive) in experiment [10].

Regarding `COC(=O)[C@H](C)NC(=O)CCC1CC(OC(=O)NCc2cccc3ccccc23)CC2(CCCC(COC(=O)NCCCN3CCCC3=O)O2)O1` (stereo not given in full), the z-score in experiment [1] is 0.278; in [2], -0.172; in [3] it was 0.488; in experiment [4], 0.145; in experiment [5], -0.0813; in experiment [6], 0.24. In addition, the z-score in [7] was 0.338 (inactive); in experiment [8], -0.344; in [9], -0.394; in experiment [10], 0.44 (inactive).

On to `CO[C@@H]1C=CCC(=O)N[C@@H](C)C(=O)OC[C@@H](OC)[C@H](C)C=CCC(=O)OC[C@H]1C`, for which the z-score is 0.234 in experiment [1]; 0.374 in [2]; 0.0804 in [3]; 0.316 in [4]; 0.389 in experiment [5]; 0.589 in experiment [6]. In addition, the z-score in [7] was -0.848 (inactive); in experiment [8], 0.674; in experiment [9], 0.704; in experiment [10] it was 0.474 (inactive).

As to `CCCNC(=O)OC[C@H]1O[C@H](CCON=C2c3cc(OC)ccc3O[C@H](c3cccc(OC)c3)[C@H]2O)C=C[C@@H]1Oc1ccc(OC)cc1`, the z-score in [1] was 0.111; in experiment [2], 0.752; in experiment [3] it was -0.0825; in experiment [4] it was -0.187; in [5], -0.572; in experiment [6] it was 1.38. The z-score in [7] is -1.49 (inactive); in experiment [8] it was 0.0694; in experiment [9] it was -0.0229; in experiment [10], 0.409 (inactive).

For the compound `CC(CCN1CCc2nc(-c3ccccc3)c(-c3ccccc3)cc2C1)=NO[C@@H](C)c1cc(-c2c(C)cc(C)cc2C)no1`, the z-score in [1] was -0.826; in experiment [2], 0.998; in experiment [3] it was 0.321; in [4], -0.494; in experiment [5], -1.25; in [6], 2.47. For the same compound, the z-score was -1.15 (inactive) in experiment [7], -0.535 in experiment [8], -1.62 in experiment [9] and 0.235 (inactive) in experiment [10].

`CO[C@@H]1[C@H](O)CO[C@H]1C=Cc1ccccc1`: the z-score in experiment [1] was 0.998; in [2] it was 1.12; in experiment [3], -0.0866; in experiment [4], 0.018; in experiment [5] it was -0.664; in [6], 0.161. Also, the z-score was -0.267 (inactive) in experiment [7], 0.337 in experiment [8], 0.859 in experiment [9] and -0.587 (inactive) in experiment [10].

On to `CC(=O)OC[C@H]1O[C@H](CC=NO[C@@H](C)c2cc(-c3c(C)cc(C)cc3C)no2)C=C[C@@H]1OC(C)=O`, for which the z-score in experiment [1] was -0.937; in [2], 0.318; in [3], -0.799; in experiment [4], 0.267; in [5] it was -1.29; in experiment [6], -0.158. For the same compound, the z-score in experiment [7] is -0.845 (inactive); in [8], 0.774; in experiment [9] it was -0.322; in experiment [10], -0.0973 (inactive).

As to `COC(OC)[C@@H](C)[C@H](OC)[C@@H](C)[C@H](OC)c1ccccc1`, the z-score was 2.22 in [1]; 0.159 in experiment [2]; 0.568 in experiment [3]; -0.569 in experiment [4]; 0.692 in experiment [5]; 0.348 in experiment [6]. Further, the z-score in experiment [7] is -0.14 (inactive); in experiment [8], 0.404; in experiment [9] it was 1; in experiment [10], -0.996 (inactive).

Turning to `CC(CCN1CCCc2nc(C)c(C)cc21)=NOC[C@@H](C)[C@H](OCc1ccccc1)C(C)C`, the z-score in [1] is 0.803; in [2] it was 1.05; in [3], 1.18; in [4], -2.37; in experiment [5], 0.0389; in experiment [6], 1.94. Moreover, the z-score in experiment [7] is -0.584 (inactive); in experiment [8] it was 0.395; in [9], -1.46; in experiment [10] it was -0.602 (inactive).

As to `Cc1ccc2[nH]c3nc(CCCn4ccnc4-c4ccccc4)nnc3c2c1`, the z-score in experiment [1] was 0.0515; in experiment [2] it was 0.339; in [3], -0.18; in [4], 1.05; in [5] it was 0.392; in [6] it was -0.807. Also, the z-score in [7] was 1.1 (inactive); in experiment [8], 0.738; in experiment [9], -0.867; in experiment [10], 0.384 (inactive).

The values above are taken from PubChem BioAssay.
